Hits are enriched below; roughly 0.71% of the tested compounds scored in any of these assays.
PI4K2A block: inhibitors of human PI4K2A; Q9BTU6; purified PI4K2A, ADP-Glo luminescence, 1 h; stronger effect = lower value; activity change, negative = inhibition, % at 76.9 µM; AID 1346378; 0.13% of 420,000 active; in the data active means activity change below about -50%; inconclusive means mostly about -30% to -49%
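PI4K2A activity was measured by ADP-Glo luminescence: enzyme (4 ug/mL stock) and phosphatidylinositol (1.2 mM stock) in Tris pH 7.5/MgCl2/EGTA/Triton X-100 buffer were reacted with ATP (300 microM stock) for one hour at ambient temperature.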
FBPA coupling cs: inhibits coupling enzyme system, counter-screen for aldolase hits | coupling enzyme system counterscreen, AmpLite Red fluorescence | activity change, negative = inhibition, % at 58.2 µM, hits read low | 0.67% of 290,000 active; in the data active means activity change below about -30%
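Fluorescence at 525 nm excitation and 598 nm emission measured inhibition of the coupled detection system without aldolase. Compounds (at 57.5 uM final) were preincubated 10 min at room temperature with coupling enzyme reagent before a 20 min substrate/AmpLite Red step.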
USP1-UAF1 inh: blocks the human USP1/UAF1 deubiquitinase complex | O94782 | recombinant USP1/UAF1, Ub-Rhodamine cleavage fluorescence | 0.23% of 390,000 active | Potency, µM (titrated, usually from 57.1 µM), most hits filed as inhibitors; further: nearly all actives have a fitted effect of over 60% in size
Target sequence (O94782 whole entry, looked up): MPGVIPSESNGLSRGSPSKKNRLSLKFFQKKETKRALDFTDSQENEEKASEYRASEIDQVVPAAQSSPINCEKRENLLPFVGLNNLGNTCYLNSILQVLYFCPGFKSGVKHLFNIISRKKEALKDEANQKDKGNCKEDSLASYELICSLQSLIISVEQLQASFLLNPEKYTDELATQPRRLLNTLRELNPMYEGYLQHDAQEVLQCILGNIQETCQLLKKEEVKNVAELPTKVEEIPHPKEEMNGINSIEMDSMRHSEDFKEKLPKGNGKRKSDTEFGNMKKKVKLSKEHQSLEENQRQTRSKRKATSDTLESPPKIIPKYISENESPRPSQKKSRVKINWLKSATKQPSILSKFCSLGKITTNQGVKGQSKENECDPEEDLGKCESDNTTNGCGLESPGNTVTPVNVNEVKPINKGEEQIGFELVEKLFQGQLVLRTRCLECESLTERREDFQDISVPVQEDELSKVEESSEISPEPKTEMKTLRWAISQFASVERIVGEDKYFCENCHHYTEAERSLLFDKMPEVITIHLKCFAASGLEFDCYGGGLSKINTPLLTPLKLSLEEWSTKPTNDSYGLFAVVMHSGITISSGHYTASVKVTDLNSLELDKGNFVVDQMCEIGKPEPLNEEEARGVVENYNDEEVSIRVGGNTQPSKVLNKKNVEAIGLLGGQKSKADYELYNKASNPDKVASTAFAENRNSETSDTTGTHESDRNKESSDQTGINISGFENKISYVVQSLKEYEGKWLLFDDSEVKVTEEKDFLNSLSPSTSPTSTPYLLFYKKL
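USP1/UAF1 complex (1 nM) preincubated 15 min at room temperature with compound, then Ub-Rho substrate (150 nM final) added. Kinetic fluorescence at 480/540 nm over 6 reads at 60 s intervals; 50 mM HEPES pH 7.8, 0.5 mM EDTA, 0.1 mg/ml BSA, 1 mM TCEP, 0.01% Tween-20.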
GALK inh: blocks human galactokinase activity; P51570; Purified GALK, Kinase-Glo residual ATP luminescence; Potency, µM (series often up to 57.5 µM), most hits filed as inhibitors; 0.007% of 270,000 active; AID 1868
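ATP-depletion format; final 35 uM ATP, 100 uM D-galactose, 5 nM enzyme; pH 8.0 HEPES/Mg2+ buffer; 60 min RT; luminescence read 10 min after detection reagent.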
Eya2 inh: inhibitors of human Eya2 phosphatase activity | 0.006% of 330,000 active | recombinant Eya2, OMFP fluorescence dephosphorylation (OMFP is methylfluorescein phosphate) | Potency, µM (top dose mostly 76.9 µM), hits mostly inhibitors | AID 488837
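Eya2 protein (added as 0.2 uM solution) was preincubated with compound for 10 min at ambient temperature in 50 mM HEPES pH 7.5, 50 mM NaCl, 5 uM MgCl2, 0.05% BSA, 1 mM DTT. OMFP (added at 50 uM) then reacted 10 min; fluorescence read at 485/525 nm.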
USP2a inh: inhibitors of human ubiquitin-specific protease USP2a; USP2 core, Ub-CHOP2 coupled fluorogenic reporter, 485/531; 0.01% of 330,000 active; Potency, µM (doses to about 38.3 µM), hits mostly inhibitors; O75604; AID 463254
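Cell-free coupled assay: 10nM USP2 core preincubated 30min RT with compound in Tris-HCl pH 8.0/CaCl2/CHAPS buffer, then 25nM Ub-CHOP2 and 25nM reporter substrate; fluorescence (Ex 485/Em 531) read after 60min RT, normalized to NEM inhibition, concentration-response curves fitted.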
A number is an active result; ! = not confirmed by another sample. Unless noted, the call rests on the fitted dose curve; in most records, active means well fitted curve in the direction sought with a large enough effect; inconclusive means small, poorly fitted or top-dose-only effect, or another doubt; inactive means no such curve, though single readings can be large; an effect the other way counts as inactive or inconclusive.

CN1CCOc2ccc(S(=O)(=O)N3CCN(S(=O)(=O)c4c(F)cccc4F)CC3)cc21 was read as Eya2 inh inactive and USP2a inh inactive.
Screening Brc1ccc2c(c1)OCCOCCOc1cc(Br)ccc1OCCOCCOCCO2 returned PI4K2A block inactive, FBPA coupling cs inactive, USP1-UAF1 inh inactive, GALK inh inactive, Eya2 inh inactive and USP2a inh inactive.
`CN1C2=N[C@@H](c3cccc(C(F)(F)F)c3)CC(=O)N2/C(=C\c2ccccc2)[C@H]1c1ccccc1` gave PI4K2A block inactive.
For CCOC(=O)c1ccc(CC(=O)c2oc3cc(O)ccc3c2C)o1 the results were PI4K2A block inactive, FBPA coupling cs inactive, USP1-UAF1 inh inactive, GALK inh inactive, Eya2 inh inactive and USP2a inh inactive.
CC(C)CO/N=C1/C[C@@H](O)[C@@H](O)[C@@H]2[C@@H]3C(=O)N([C@@H](C)c4ccccc4)C(=O)[C@H]3CC[C@@H]12 was read as FBPA coupling cs inactive.
`CCOC(=O)OCC1OC(c2ccc(C(C)=O)cc2)C=CC1Oc1ccc(-c2ccccc2)cc1` (centres undefined) gave FBPA coupling cs inactive.
Screening Cc1c(C(=O)c2ccc(F)cc2F)c2ccccn2c1CCC#N returned PI4K2A block inactive, FBPA coupling cs -40.0, USP1-UAF1 inh inactive, GALK inh inactive, Eya2 inh inactive and USP2a inh inactive.
Cc1ccc(-n2c3nc(=O)[nH]c(=O)c-3cc3cc([N+](=O)[O-])ccc32)cc1 was read as PI4K2A block inactive, FBPA coupling cs -34, USP1-UAF1 inh inactive, GALK inh inactive, Eya2 inh inactive and USP2a inh inactive.
Screening C=CCOc1cc(Cl)ccc1C(=O)NCCN(CC)CC returned PI4K2A block inactive.
COc1ccccc1Nc1ccc2c(O)cc(S(=O)(=O)O)cc2c1 was read as PI4K2A block -59.1 and USP1-UAF1 inh inconclusive.
For O=C(c1ccc(-c2nc3ccccc3s2)s1)N1CCOCC1 the results were PI4K2A block -66.5, FBPA coupling cs inactive, USP1-UAF1 inh inactive, GALK inh inactive, Eya2 inh inactive and USP2a inh inactive.
Screening CCC(NC(C)C)C(O)c1ccc(O)c(O)c1 (centres undefined) returned PI4K2A block inactive, FBPA coupling cs -53.1, USP1-UAF1 inh inconclusive, GALK inh inactive, Eya2 inh inactive and USP2a inh inactive.
For O=C(Nc1cccc(Cl)c1)OCC#CCCl the results were FBPA coupling cs -38.3.
COc1cc(O)cc(OC)c1OC was read as FBPA coupling cs -33.
Screening CCCCCOC(=O)c1[nH]c2c(c1C)C(=O)C(C(=O)OC)C(C)C2 (centres undefined) returned PI4K2A block inactive, FBPA coupling cs inactive, USP1-UAF1 inh inactive, GALK inh inactive, Eya2 inh inactive and USP2a inh inactive.
For Oc1ccc(/C=N/N=C/c2ccc(O)c(O)c2)cc1O the results were PI4K2A block inactive, FBPA coupling cs inactive, USP1-UAF1 inh inactive, GALK inh inactive, Eya2 inh inactive and USP2a inh inactive.
Screening COc1ccc(-n2nnc(-c3nc(-c4cccs4)no3)c2N)cc1OC returned PI4K2A block inactive and USP1-UAF1 inh inactive.
Screening O=C(O)c1ccnc(C(=O)O)c1 returned PI4K2A block inactive, FBPA coupling cs -72.2, USP1-UAF1 inh inactive, GALK inh inactive, Eya2 inh inactive and USP2a inh inactive.
For NC(=O)CC[C@@H]1NC(=O)[C@H](Cc2ccccc2)NC(=O)[C@H](Cc2ccc(O)cc2)NC(=O)CCSSC[C@@H](C(=O)N2CCC[C@H]2C(=O)N[C@@H](CCCN=C(N)N)C(=O)NCC(N)=O)NC(=O)[C@H](CC(N)=O)NC1=O the results were PI4K2A block inactive.
`Nc1ccc2c(c1)OCCOCCOCCOCCOCCO2` gave PI4K2A block inactive, FBPA coupling cs -49, USP1-UAF1 inh inconclusive, GALK inh inactive, Eya2 inh inactive and USP2a inh inactive.
`O=C1NNC(c2ccccc2)=N/C1=C\c1ccccc1Cl` gave PI4K2A block inactive, FBPA coupling cs inactive, USP1-UAF1 inh 18µM, GALK inh inactive, Eya2 inh inactive and USP2a inh inactive.
CCN1c2ccccc2N(C)C1(C)c1ccccc1 (centres undefined) was read as PI4K2A block inactive, FBPA coupling cs -52.7, USP1-UAF1 inh inconclusive, GALK inh inactive, Eya2 inh inactive and USP2a inh inactive.
Screening Cc1c(C)c2c(c(C)c1O)CC[C@@](C)(CCC[C@@H](C)CCC[C@@H](C)CCCC(C)C)O2 returned FBPA coupling cs inactive.
For CCCNC1=C(N(C(C)=O)c2cccc(F)c2)C(=O)c2ccccc2C1=O the results were PI4K2A block inactive, FBPA coupling cs -48.8, USP1-UAF1 inh inconclusive, GALK inh inactive, Eya2 inh inactive and USP2a inh inactive.
Screening CN(C)c1ccc2c3c(cccc13)C(=O)N(c1ccccc1)C2=O returned FBPA coupling cs inactive, GALK inh inactive, Eya2 inh inactive and USP2a inh inconclusive.
`CC(C)NC[C@H](O)c1ccc(O)c(O)c1` gave PI4K2A block inactive, FBPA coupling cs -65.5!, USP1-UAF1 inh inconclusive, Eya2 inh inactive and USP2a inh inactive.
For C/C(=N/NC(=O)c1ccncc1)C(=O)O the results were PI4K2A block inactive.
Screening COc1ccc(NCc2nnc(SCC(=O)N3CCCc4ccccc43)n2C)cc1 returned PI4K2A block inactive, FBPA coupling cs -38.3, USP1-UAF1 inh inactive, GALK inh inactive, Eya2 inh inactive and USP2a inh inactive.
For O=C(O)c1ccc(/C=N\Nc2ccccn2)cc1 the results were PI4K2A block -62 and USP1-UAF1 inh inactive.
O=C(CNc1cccc2ccccc12)N/N=C/c1cccc(Oc2ccccc2)c1 was read as PI4K2A block inactive, FBPA coupling cs -31.8, USP1-UAF1 inh inactive, GALK inh inactive, Eya2 inh inactive and USP2a inh inactive.
For O=C(Nc1cccc(O)c1)C(=O)Nc1ccccn1 the results were PI4K2A block -64, FBPA coupling cs inactive, USP1-UAF1 inh inactive, GALK inh inactive, Eya2 inh inactive and USP2a inh inactive.
COc1cc(/C=C2\CC/C(=C\c3cc(OC)c(O)c(OC)c3)C2=O)cc(OC)c1O was read as PI4K2A block inactive, FBPA coupling cs -34, USP1-UAF1 inh inactive, GALK inh inactive, Eya2 inh inactive and USP2a inh inactive.
Screening O=C(Nc1ccc(Cl)cc1)OCCN1CCN(Cc2ccccc2)CCC1=O returned FBPA coupling cs inactive.
